Many of the other results were omitted from the sample, so hits are more common in it than they were.
KDM5B inhibitor: Primary screen for KDM5B Histone Demethylases FDH-coupled qHTS. KDM5B demethylase, FDH-coupled NADH fluorescence (FDH is formaldehyde dehydrogenase). Potency, µM (series often up to 57.7 µM), usual class: inhibitors. actives 2.6% (n = 220,000). AID 1347165, 2019; active = well fitted inhibition curve with a large enough effect; note: 0% is about no effect; nearly all actives have a fitted effect of over 70% in size
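Here, H3K4me3 peptide (12.5 µM in substrate mix) is demethylated by KDM5BΔAP, 200 nM final, after 10 min compound exposure. Formaldehyde product is coupled through FDH (0.25 U/mL in mix) to NADH fluorescence; 30-min ΔRFU feeds dose-response curves.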
Active calls of the source: *; i = inactive. Potency is the fitted concentration of half-maximal effect.

SMILES	KDM5B inhibitor
C=CCn1c(C)cc(C(=O)COC(=O)Cn2cnc3c2c(=O)n(C)c(=O)n3C)c1C	i
CN(CCO)C[C@@H]1CN(C(=O)c2nc3ccccc3[nH]c2=O)C[C@@H]1CO	28.2µM*
O=C(CSc1ncnc2sc3c(c12)CCC3)Nc1ncc(C(F)(F)F)cc1Cl	i
Cc1cc(C)cc(-c2ccc(CN)cc2)c1	i
Cc1cccc(/C=C/C(=O)NCCc2ccccn2)c1	i
O=C(C1CCCC1)N1CCCN(c2nc3ncccc3o2)CC1	28.2µM*
Cc1ccn2c(C(=O)N[C@H](c3cnn(C)c3)C3CC(O)C3)nnc2n1 (stereo not given in full)	i
O=C(CSc1nnc(Cc2cccs2)n1C1CC1)N1CCN(c2ccccc2)CC1	i
CCc1ccc(NC(=O)c2ccc(Cn3ccn4nc5c(c4c3=O)CCCC5)cc2)cc1	i
O=C(NCC1CCCCO1)c1ccc(OC2CCN(C(=O)C3CC3)CC2)cc1 (stereo not given)	i
Cc1cc(C(C)(C)C)cc(C)c1CCNC(=O)c1n[nH]c(=O)c2ccccc12	i
N#CC1(C#N)CC2(O)NC(=O)C1(C#N)C(c1ccccc1)C2Br (stereo not given)	i
O=C(NCCOc1ccccc1)c1cc(COc2ccccc2)[nH]n1	i
COC(=O)c1ccc(F)c(NC(=O)CCc2c(C)nc(C)[nH]c2=O)c1	i
O=C1c2cnc(-c3ccc(F)cc3F)nc2OCCN1Cc1ccc(F)cc1F	i
CC[C@H]1CN(C(=O)Nc2cccc(OC)c2)CC[C@H]1CC(=O)O	i
COc1c(C)cccc1C(=O)NCC1CCN(c2cnn(C)c(=O)c2)C1 (stereo not given)	i
COc1ccccc1N1CCN(C(=O)c2noc(-c3ccc(C)cc3)n2)CC1	i
FC(F)(F)c1cccc2c(N3CCOC(C(F)(F)F)C3)ccnc12 (stereo not given)	i
O=C(c1nc(-c2ccsc2)c2ccccn12)N1CCOCC1	35.5µM*
COc1ccc(C2CCCCCN2C(=O)c2csc(-c3ccsc3)n2)cc1 (stereo not given)	i
Cn1c(CNC(=O)c2ccccc2Br)nnc1SCC(=O)N1CCOCC1	i
O=C(CSc1ncnc2nc[nH]c12)Nc1ccc(Oc2ccccc2)cc1	i
CCOc1ccccc1CN1CCC2(CCN([S+](=O)([O-])c3cccc(C(F)(F)F)c3)CC2)Oc2ccccc21	12.6µM*
CC(=O)N1c2ccccc2-c2nnc(SCc3ccccc3)nc2OC1C (stereo not given)	i
SMILES	KDM5B inhibitor
N#Cc1ccc(S(=O)(=O)Nc2c(NCC3CCCCC3)c3ccccc3oc2=O)cc1	i
COc1cccc(Nc2ncc3c(n2)C(C)(C(=O)NC2CCOCC2)CC3)c1 (stereo not given)	i
Cc1cc(Cl)ccc1S(=O)(=O)NCCCC(=O)O	i
COc1ncccc1-c1nccc2c(=O)cc(-c3cccnc3)oc12	35.5µM*
CCCn1cnc2nc(CSc3ccccc3NC(=O)COc3cccc(F)c3)cc(=O)n21	i
Cc1cn2nc(C(=O)NCc3ccccn3)cc2c(N2CCCC2)n1	i
Cc1cc2c(-c3cccc(S(C)(=O)=O)c3)nc(-c3c(C)noc3C)cc2[nH]1	35.5µM*
O/N=C/c1cccc(OCc2ccc(F)cc2)c1	i
CCCCCn1c(=O)[nH]c2cc(C(=O)NCc3ccc(Cl)cc3)ccc2c1=O	i
CN(C)S(=O)(=O)c1ccc(=O)n(Cc2ncc(-c3ccc(Cl)cc3)o2)c1	i
Cn1ccnc1-c1cn(Cc2ccccc2Cn2cccn2)nn1	i
CC(C)CN(C(=O)Cc1c[nH]c2ccccc12)c1nc2ccccc2s1	i
Cc1nonc1NC(=O)COc1ccc(C(C)C)cc1	i
O=C(NCC1CNCCOC1)NC1CCCCC1 (stereo not given)	i
Cc1ccc(NC(=O)NCCc2c[nH]c3ccccc23)cc1	i
Cc1ccc(-c2nc(CNC(=O)C(C)Oc3ccc(F)cc3)cs2)cc1 (stereo not given)	i
CC(=O)Nc1ccc(CN2CC[C@H](c3nnc(C(C)(C)C)o3)C2)cc1	i
COc1ccc2[nH]c(C(=O)N3CCC4(CC3)c3nc[nH]c3CCN4C)cc2c1	28.2µM*
Cn1c(=O)c2nc(SCC(=O)O)n(CCc3ccccc3)c2n(C)c1=O	i
CC(=O)c1ccc(N2CCN(S(=O)(=O)c3ccc4c(c3)NC(=O)CCS4)CC2)cc1	i
CC(C(=O)Nc1cccc2ncccc12)N1CCCCC1 (stereo not given)	i
Cc1cc(C)n(Cc2ccc(C(=O)NCC3Cn4cccc4CN3Cc3ccccc3)o2)n1 (stereo not given)	31.6µM*
COc1ccc(S(=O)(=O)NCC2CCCN(Cc3ccc(-c4ccco4)cc3)C2)cc1 (stereo not given)	28.2µM*
O=C(Nc1ccsc1)N[C@H]1C[C@H]2C(=O)NC[C@@H](CCC(=O)N3CCCC3)N2C1	i
Cc1ccc(CNc2oc(COc3ccc(C)cc3)nc2C#N)cc1	i
SMILES	KDM5B inhibitor
Cc1ccc(C)c(NC(=O)c2csc3c2CCCC3)c1	i
CC(C)(C)CNc1ccc(C(=O)N2CCC(CN3CCCC3=O)CC2)cn1	14.1µM*
Cc1ccc(S(=O)(=O)N2CCN(C(=O)c3nn(C(C)C)c(=O)c4ccccc34)CC2)cc1	i
COc1ccc(-n2c(=O)c(C#N)cc3c(=O)n4cccc(C)c4nc32)c(OC)c1	i
CC(O)c1cc2n(n1)CCN(C(=O)c1nc3ccccc3n(C)c1=O)C2 (stereo not given)	25.1µM*
COCC(C)n1c(C)cc(C(=O)Cn2cnc3c2c(=O)n(C)c(=O)n3C)c1C (stereo not given)	i
O=C(c1ccco1)N1CCC(C2CCN(Cc3cccnc3)CC2)C1 (stereo not given)	i
CC1CCN(C(=O)c2cc3ccc(C(C)C)cc3[nH]2)CC1	i
COc1ccc(-c2ccc3nnc(CNC(=O)c4cc(Cl)ccc4OC)n3n2)cc1	i
Cc1ccc(C)c(-c2nc3ccccc3c(C(=O)O)c2C)c1	i
Cc1cccc(C(=O)N2CCN(Cc3ccc(-c4cccc(F)c4)s3)CC2)n1	i
CCn1nccc1C(=O)N1CCC(Nc2nccnc2OC)CC1	28.2µM*
CSc1cccc(NC(=O)CN2C(=O)NC3(CCS(=O)(=O)CC3)C2=O)c1	i
c1ccc2c(CSC3=NCCCN3)cccc2c1	i
COc1cccc(CCC(=O)NCc2nnc3ccc(-c4ccccc4)nn23)c1	i
Cc1cc(C)c(NC(=O)CSc2ncnc3ccccc23)c(Cl)c1	i
CCCCNC(=O)c1cc2cc(C)ccc2[nH]1	i
COCCn1cnc2ccc(-c3ccc(F)cc3)nc2c1=O	35.5µM*
O=C(COC(=O)CCNS(=O)(=O)c1ccccc1)Nc1cc(Cl)ccc1Cl	i
CC(C)C(=O)Nc1ccc2c(C(C(=O)O)N3CCN(Cc4ccccc4)CC3)c[nH]c2c1 (stereo not given)	i
COc1ccc(-n2cc(-c3ccnc(NCCC4CCCN4C)n3)cn2)cc1 (stereo not given)	28.2µM*
N#Cc1ccc(CN2CCC[C@H]2c2nc(-c3ccnc(N4CCOCC4)c3)no2)cc1	35.5µM*
CCCNC(=O)N1CCCCCC1CN1CCCC1 (stereo not given)	25.1µM*
